Experimental data: PubChem BioAssay (NCATS)
Results filed as inconclusive are left out. A call without a number means that no potency is given here. Active and inactive are the calls of the source. The call rests on the fitted dose curve; in most records, active means well fitted inhibition curve with a large enough effect; inconclusive means small, poorly fitted or top-dose-only effect; inactive means flat fitted curve, though single readings scatter.
Potency means the concentration at half of the fitted maximal effect.

The compounds below were run on DIV30 (assay: qHTS profiling for inhibitors of Plasmodium falciparum proliferation (AID 504749; further: nearly all actives have a fitted effect of over 60% in size)). Conditions: P. falciparum in erythrocytes, SYBR Green DNA, 72 h; series mostly up to 12.8 µM.
In short: (§1)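 P. falciparum-infected erythrocytes (0.3% parasitemia, 2.5% hematocrit) incubated with compound 72 h at 37 C, 5% CO2. Parasite DNA detected by SYBR Green after lysis, overnight at room temperature; normalised to 0.29 uM artemisinin and DMSO.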
In the case of `CC1(C)S[C@H]2C(NC(=O)[C@@H](N)c3ccc(O)cc3)C(=O)N2[C@@H]1C(=O)O` (stereo partly specified), the Potency is reported as “inactive”. In the case of `CN(C)CCc1c[nH]c2ccc(CC3COC(=O)N3)cc12` (stereo unspecified), the Potency is reported as “inactive”. In the case of `C[C@@]12CCC(=O)C=C1C=CC1C2CC[C@]2(C)C1CC[C@@]21CCC(=O)O1` (stereo partly specified), the Potency is reported as “inactive”. In the case of `NC(CCC(=O)N[C@@H](CS)C(=O)NCC(=O)O)C(=O)O` (stereo partly specified), the Potency is reported as 12 µM (active). In the case of `CC(C)Oc1ccc2c(=O)cc(-c3ccccc3)oc2c1`, the Potency is reported as “inactive”. With `CCCCCCCCCc1ccc(OCCOCCOCCOCCOCCOCCOCCOCCOCCO)cc1` the Potency was “inactive”. `CC(=O)O[C@@]1(C(C)=O)CCC2C3CC(C)C4=CC(=O)CC[C@@]4(C)C3CC[C@]21C` (stereo partly specified) was tested, and the Potency was “inactive”. For `N[C@@H]1C(O)OC(CO)C(O)C1O` (stereo partly specified), the Potency was “inactive”. In the case of `C=Cc1c(C)/c2[n-]/c1=C\c1[n-]c(c(CC)c1C)/C=c1\[n-]c3c(c1C)C(=O)C(C(=O)[O-])C=3c1[n-]c(c(C)c1CCC(=O)[O-])\C=2.[Cu].[Na+].[Na+]` (stereo unspecified), the Potency is reported as “inactive”. In the case of `CCC(=O)O[C@@]1(C(=O)CCl)C(C)CC2C3CCC4=CC(=O)C=C[C@@]4(C)[C@]3(F)C(O)C[C@]21C` (stereo partly specified), the Potency is reported as 12 µM (active). For `CC(=O)[C@]1(O)CCC2C3C=C(Cl)C4=CC(=O)C5CC5[C@@]4(C)C3CC[C@]21C` (stereo partly specified), the Potency was “inactive”. `C[C@@]12C=CC(=O)C=C1CCC1C3CC(O)[C@@](O)(C(=O)CO)[C@]3(C)CC(O)[C@]12F` (stereo partly specified) was tested, and the Potency was “inactive”. With `CCC1OC(=O)C(C)[C@@H](O[C@H]2C[C@@](C)(OC)C(O)C(C)O2)C(C)[C@@H](O[C@@H]2OC(C)CC(N(C)C)C2O)[C@@](C)(O)CC(C)C(=O)[C@@H](C)C(O)[C@]1(C)O` (stereo partly specified) the Potency was “inactive”. With `CC1C2CCC3C4CC=C5CC(N(C)C)CC[C@@]5(C)C4CC[C@@]32CN1C` (stereo partly specified) the Potency was “inactive”. In the case of `CCC(C)C(=O)OC1CC(O)C=C2C=CC(C)C(CCC(O)CC(O)CC(=O)O)C21` (stereo unspecified), the Potency is reported as “inactive”. For `OCC1OC(n2cnc3c(=S)nc[nH]c32)C(O)C1O` (stereo unspecified), the Potency was “inactive”.

What follows are compounds tested on Dd2 in the same assay as above. Conditions: P. falciparum in erythrocytes, SYBR Green DNA, 72 h; series mostly up to 12.8 µM.
In short: as §1
For `CC1(C)S[C@H]2C(NC(=O)[C@@H](N)c3ccc(O)cc3)C(=O)N2[C@@H]1C(=O)O` (stereo partly specified), the Potency was “inactive”. In the case of `CN(C)CCc1c[nH]c2ccc(CC3COC(=O)N3)cc12` (stereo unspecified), the Potency is reported as “inactive”. For `C[C@@]12CCC(=O)C=C1C=CC1C2CC[C@]2(C)C1CC[C@@]21CCC(=O)O1` (stereo partly specified), the Potency was “inactive”. In the case of `NC(CCC(=O)N[C@@H](CS)C(=O)NCC(=O)O)C(=O)O` (stereo partly specified), the Potency is reported as 5.01 µM (active). With `CC(C)Oc1ccc2c(=O)cc(-c3ccccc3)oc2c1` the Potency was “inactive”. `N[C@@H]1C(O)OC(CO)C(O)C1O` (stereo partly specified) was tested, and the Potency was “inactive”. `CCC1OC(=O)CC(O)C(C)[C@@H](O[C@@H]2OC(C)[C@H](O[C@@H]3C[C@@](C)(O)C(O)C(C)O3)C(N(C)C)C2O)[C@H](CC=O)CC(C)C(=O)/C=C/C(C)=C/[C@@H]1COC1OC(C)C(O)C(OC)[C@@H]1OC` (stereo partly specified) was tested, and the Potency was 0.891 µM (active). With `CC(=O)[C@]1(O)CCC2C3C=C(Cl)C4=CC(=O)C5CC5[C@@]4(C)C3CC[C@]21C` (stereo partly specified) the Potency was “inactive”. In the case of `CO[C@]12C(COC(N)=O)C3=C(C(=O)C(C)=C(N)C3=O)N1CC1NC12` (stereo partly specified), the Potency is reported as 0.398 µM (active). With `C[C@@]12C=CC(=O)C=C1CCC1C3CC(O)[C@@](O)(C(=O)CO)[C@]3(C)CC(O)[C@]12F` (stereo partly specified) the Potency was “inactive”. `CCC1OC(=O)C(C)[C@@H](O[C@H]2C[C@@](C)(OC)C(O)C(C)O2)C(C)[C@@H](O[C@@H]2OC(C)CC(N(C)C)C2O)[C@@](C)(O)CC(C)C(=O)[C@@H](C)C(O)[C@]1(C)O` (stereo partly specified) was tested, and the Potency was “inactive”. `CC1C2CCC3C4CC=C5CC(N(C)C)CC[C@@]5(C)C4CC[C@@]32CN1C` (stereo partly specified) was tested, and the Potency was “inactive”. `COC1CC(O[C@H]2/C(C)=C/CC3CC(C[C@]4(CCC(C)C(C5CCCCC5)O4)O3)OC(=O)[C@H]3C=C(C)/C(=N/O)C4OC/C(=C\C=C\[C@@H]2C)[C@@]43O)OC(C)C1O` (stereo partly specified) was tested, and the Potency was “inactive”. In the case of `CCC(C)C(=O)OC1CC(O)C=C2C=CC(C)C(CCC(O)CC(O)CC(=O)O)C21` (stereo unspecified), the Potency is reported as “inactive”. With `OCC1OC(n2cnc3c(=S)nc[nH]c32)C(O)C1O` (stereo unspecified) the Potency was “inactive”.
